Source: PubChem BioAssay (NCI)
This is part of a sample that, as a whole, favours compounds with a hit. Of some 79,000 tested, about 15% had one in any assay. No stated cut-off is given here; in the data, active means growth inhibition above about 70%; inactive means the rest.

Tests used:
[1] = NCI Yeast Anticancer Drug Screen. Data for the rad50 strain (AID 155);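 further: 0% = growth of vehicle-only cultures of the same strain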; settings: S. cerevisiae rad50 strain growth inhibition; at 50.0 µM; active compounds read high
Summary of the method: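 Readout: growth inhibition relative to vehicle-treated cultures. Compound exposure was carried out in a genetically defined yeast strain deficient in DNA damage repair.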

[2] = NCI Yeast Anticancer Drug Screen. Data for the mec2-1 strain (AID 157); settings: S. cerevisiae mec2-1 strain, at 50.0 µM, active compounds read high
Summary of the method: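 Yeast mec2-1 mutant treated with compound. Readout: growth inhibition vs vehicle controls.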

[3] = NCI Yeast Anticancer Drug Screen. Data for the sgs1 mgt1 strain (AID 161);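 further: 0% = growth of cultures given vehicle only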; settings: S. cerevisiae sgs1 mgt1 strain, at 50.0 µM, active compounds read high
Summary of the method: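 Inhibition of yeast growth, normalised to vehicle-treated controls, is reported for a strain bearing genetic alterations in DNA damage repair.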

[4] = NCI Yeast Anticancer Drug Screen. Data for the cln2 rad14 strain (AID 165);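 further: 0% = growth equal to vehicle treated cultures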; settings: S. cerevisiae cln2 rad14 strain, at 50.0 µM, active compounds read high
Summary of the method: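 cln2 rad14 yeast strain; compound exposure; growth inhibition read vs vehicle controls.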

[5] = NCI Yeast Anticancer Drug Screen. Data for the bub3 strain (AID 167); settings: S. cerevisiae bub3 mutant strain, at 50.0 µM, active compounds read high
Summary of the method: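 Readout: yeast growth inhibition, expressed relative to vehicle-only wells. The test organism is a mutant strain from a panel with lesions in DNA repair or checkpoint genes.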

[6] = NCI Yeast Anticancer Drug Screen. Data for the mlh1 rad18 strain (AID 175); settings: S. cerevisiae mlh1 rad18 strain growth inhibition; at 50.0 µM; active compounds read high
Summary of the method: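 Yeast w/ defined DNA-repair lesions; compound exposure; growth vs vehicle controls → % inhibition.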

Measured: growth inhibition

OCCSc1ccc(Cl)cc1
inactive: [1] 14.4% | [2] 25.9% | [3] 5.95% | [4] -31.5% | [5] 12.8% | [6] 27.5%

O=[N+]([O-])c1ccc(/C=N/C(/N=C/c2ccc([N+](=O)[O-])cc2)c2ccc([N+](=O)[O-])cc2)cc1
inactive: [1] 8.05% | [2] -6.25% | [3] 6.35% | [4] 1.55% | [5] -4.05% | [6] 23.9%

C=CCN1C(=O)c2ccccc2C1=O
inactive: [1] 24.3% | [2] -3.2% | [3] 11.6% | [4] 6.85% | [5] 22.6% | [6] 21.6%

C[N+](C)(C)C/C=C/C[N+](C)(C)C
inactive: [1] 9.85% | [2] -3.1% | [3] -5.95% | [4] -22.3% | [5] 0.85% | [6] 1.85%

Cc1cc(Cl)c2c(C)ccc(C)c2n1
inactive: [1] -4.25% | [2] -31.9% | [3] 9.85% | [4] 5.7% | [5] 4% | [6] 8.95%

CN=C/C(C(C)=O)=C(\C)O
inactive: [1] 4.1% | [2] -0.05% | [3] -4.85% | [4] 3.6% | [5] 8.5% | [6] 0.65%

COC[C@@H](N=Cc1ccc(OC)cc1)C(C)C
inactive: [1] -12.2% | [2] -19.4% | [3] -49.6% | [4] -28.8% | [5] 25.9% | [6] -30.5%

CCOC(=O)/C(C#N)=C/c1cc(Br)c(O)c(OC)c1
inactive: [1] -12.3% | [2] -22% | [3] 25.4% | [4] -0.8% | [5] 6.25% | [6] 10.8%

Cc1ccc(C(=O)OCc2ccccc2CN2CCCCC2)cc1
inactive: [1] 1.6% | [2] -8.35% | [3] -22.6% | [4] -19.7% | [5] 3.6% | [6] 2.1%

CCOC(=O)c1ccc(N2C(=S)N(C(=O)c3ccccc3)C(=Nc3ccccc3)C2=Nc2ccccc2)cc1
inactive: [1] 11.2% | [2] 3.15% | [3] 5.25% | [4] 1.35% | [5] 3.85% | [6] -37.4%

O=C1CC2C3CC4(OCCO4)C4C3CC2C14 (configuration not stated)
inactive: [1] 8.25% | [2] 2.45% | [3] 3% | [4] 8.65% | [5] 2.1% | [6] 5.8%

CN1c2ccccc2S(=O)(=O)n2c(COc3ccc(Cl)cc3)nnc21
inactive: [1] -3.4% | [2] 4.15% | [3] 2.5% | [4] 12% | [5] 3.05% | [6] 2.6%

COC(=O)CCCCCNC(=O)NCCCCCC(=O)OC
inactive: [1] 4.6% | [2] -21% | [3] -1.2% | [4] 6.25% | [5] -11.4% | [6] 19.1%

ClC(Cl)(Cl)C(N1CCN(c2ccccc2)CC1)N1CCN(c2ccccc2)CC1
inactive: [1] 8.95% | [2] -34% | [3] -29.4% | [4] -38.5% | [5] -25.9% | [6] -17.6%

OCCCc1ccccc1
inactive: [1] -0.1% | [2] -1.65% | [3] -2.55% | [4] -13.2% | [5] 3.25% | [6] -3.7%

Cc1ccc(NC(=O)CSc2nnc(-c3ccc(N=Cc4ccc(Cl)cc4)cc3)o2)cc1
inactive: [1] 2.3% | [2] -36.9% | [3] 12.5% | [4] -59.8% | [5] -15.8% | [6] 18.6%

CCOc1ccccc1NC(=O)C(=O)CC(=O)c1sc(Nc2nnc(-c3ccc(Cl)c(Cl)c3)o2)nc1C
inactive: [1] 20.5% | [2] -11.6% | [3] 21.1% | [4] 21.4% | [5] 31.4% | [6] 17.8%

Cc1cccc(NC(=O)CSc2nnc(Cc3ccccc3)o2)c1
inactive: [1] -28.1% | [2] -16.3% | [3] -15.1% | [4] -39.2% | [5] -36.7% | [6] -28.2%

COc1cc(Cl)ccc1C
inactive: [1] -1.2% | [2] -1.75% | [3] 5.75% | [4] -14.3% | [5] 18.1% | [6] -16.6%

COc1ccc([N+](=O)[O-])cc1NC(=O)Nc1ccc(F)c([N+](=O)[O-])c1
inactive: [1] 8.6% | [2] 3.4% | [3] -6.3% | [4] 0.2% | [5] -3.8% | [6] 6.3%

CCCCCCCCOC(=O)CO
inactive: [1] 23.8% | [2] -30.1% | [3] 17.8% | [4] 5.35% | [5] 3.1% | [6] 12.3%

COc1ccc(C2CC(c3c(C)nn(-c4ccccc4)c3-c3ccc(C)cc3O)=NN2c2ccccc2)cc1 (configuration not stated)
inactive: [1] -3.95% | [2] -12.3% | [3] -11.1% | [4] -2% | [5] -3% | [6] 50.5%

C=CCNC(=O)/C=C/C(=O)O
inactive: [1] -8.15% | [2] 6.85% | [3] 0.35% | [4] 4.45% | [5] 12.5% | [6] 6.15%

CCCCCCCCCCCCCCCCC1Cc2ccccc2C1
inactive: [1] -12.6% | [2] 8% | [3] -12.8% | [4] -12.1% | [5] -4.15% | [6] -7.6%

C/C(=N\Nc1ccccc1)c1sc(-c2nc(C)c(/C(C)=N/Nc3ccccc3)s2)nc1C
inactive: [1] 24.3% | [2] -3.2% | [3] 14.3% | [4] -29% | [5] 17.6% | [6] 25.2%

CC(=O)/C=c1\[nH]/c(=C\C=C\c2ccccc2)c(=O)n1/C=C1\C(=O)Oc2ccccc2C1=O
inactive: [1] -39.4% | [2] 7.1% | [3] 4.6% | [4] 24.6% | [5] -18.1% | [6] -46%

COC(=O)c1nnn(CCc2c[nH]c3ccccc23)c1C(=O)OC
inactive: [1] -10.8% | [2] 4% | [3] -11.3% | [4] -11.6% | [5] 19.8% | [6] -24.7%

O=NC1CCCCC1Cl (configuration not stated)
inactive: [1] 3% | [2] -4.15% | [3] 4.6% | [4] -4.45% | [5] 7.05% | [6] 2.55%

O=C1OCC2CC1C(=O)O2 (configuration not stated)
inactive: [1] -7.65% | [2] 0.3% | [3] 5.95% | [4] 4.7% | [5] -3.6% | [6] 6.65%

O=S(=O)(OCC1CC2CCC1CC2)c1ccc(Br)cc1 (configuration not stated)
inactive: [1] -17.1% | [2] 1.9% | [3] 9.35% | [4] 0.8% | [5] 10.2% | [6] -22.9%

Nc1cccc2ccc(Cl)nc12
inactive: [1] 37.9% | [2] 19.4% | [3] 14.2% | [4] 9.7% | [5] 16.3% | [6] -5%

COC(=O)NC(C(F)(F)F)(C(F)(F)F)P1(=O)OCCCO1
inactive: [1] 54.5% | [2] 59.9% | [3] 26.3% | [4] 43% | [5] 54% | [6] 37.6%

CC1=CC(=O)N(n2c(-c3ccccc3)n[nH]c2=O)C1=O
inactive: [1] -26.9% | [2] -12.9% | [3] -4.45% | [4] 7.95% | [5] -13.2% | [6] 5.3%

COc1ccc(-n2c(CCCC(=O)O)nc3c2C(=O)c2ccccc2C3=O)cc1
inactive: [1] 20.4% | [2] 23.8% | [3] 25.5% | [4] 17.1% | [5] 25.1% | [6] 33.5%

C[C@H](OCc1ccccc1)C(=O)N1CCS(=O)(=O)N2CCC[C@@H]2C1=O
inactive: [1] 5.05% | [2] -19.1% | [3] -18.2% | [4] 19.4% | [5] -5.9% | [6] -17.9%

CC(=O)OC1CC2CCC1(c1ccccc1)C2 (configuration not stated)
inactive: [1] 0.85% | [2] -25.1% | [3] 0.4% | [4] 14.4% | [5] -1.2% | [6] 3.15%

CCOP(=O)(OCC)/C(C#N)=C/c1cnc(-c2ccccc2)[nH]1
inactive: [1] -38% | [2] -4.85% | [3] -32.8% | [4] 16.1% | [5] 13.4% | [6] -34%

COc1ccccc1/C=N\NC(C)=O
inactive: [1] -9.9% | [2] 6.05% | [3] 5.35% | [4] 2.25% | [5] 6.05% | [6] -14.7%

NC(=O)N1CCCC1=O
inactive: [1] -18.4% | [2] -18.9% | [3] -20.8% | [4] -8.5% | [5] -11.3% | [6] -20.9%

CCN(CC)CCSCCSCCN(CC)CC
inactive: [1] -24.7% | [2] -1.55% | [3] -3.05% | [4] -39% | [5] 8.65% | [6] -10.3%

Cc1ccccc1-n1c(SCC(=O)NC(=O)Nc2cccc(Cl)c2)nc2c(Br)cc(Br)cc2c1=O
inactive: [1] -22.9% | [2] -5.5% | [3] 0.1% | [4] -16.1% | [5] -12.6% | [6] -2.75%

CCCCCCCCCCC1OCC(C)(C)CO1
inactive: [1] 10.3% | [2] -12.2% | [3] 17.4% | [4] -7.5% | [5] 1.65% | [6] 11.4%
